Assay outcomes (PubChem)
The list is not random: actives were taken first. Their share in the collection is about 2.8%.
HepG2 tox = counter-screen for TGF-b inhibitors: cytotoxicity in HepG2 cells. HepG2 CAGA-GFP viability, ATP luminescence, 18 h. AID 588856. 0.76% of 410,000 active. Potency, µM (top dose mostly 46.1 µM), inactives show at the highest dose activity change, negative = cytotoxicity, actives largely listed as cytotoxic
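HepG2 CAGA-GFP cells (1000/well, DMEM with 1% FBS) received compound, then TGF-beta at 500 pg/mL final, and were incubated 18 hours at 37 degrees C. Viability was read by CellTiter-Glo luminescence. Media-only wells were set as complete cell-killing and DMSO as no toxicity.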
TGFb SMAD3 inh = inhibitors of TGF-b signaling | HepG2 CAGA-GFP TGF-b/SMAD3 reporter, GFP fluorescence, 18 h; TGF-beta stimulated, 500 pg/mL final | Potency, µM (doses to about 46.1 µM), without a hit: top-dose activity, negative = inhibition, actives largely listed as inhibitors | 1.2% of 410,000 active | AID 588855; also: % is scaled to controls: 0 for no effect and ±100 for the full control effect; nearly all actives have a fitted effect of over 65% in size
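Smad-responsive CAGA-GFP expression was quantified in HEPG2 cells exposed to compounds and 500 pg/mL final TGF-beta for 18 h at 37 degrees C; unstimulated wells defined full inhibition.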
ATXN2 expr inh = ATXN2 expression inhibition. HEK-293 ATXN2-luciferase reporter, luminescence, 24 h. 0.72% of 360,000 active. AID 1745845. Potency, µM (titrated, usually from 57 µM), without a hit: at the highest dose activity change, negative = inhibition, actives largely listed as inhibitors; also: % is scaled to controls: 0 for no effect and ±100 for the full control effect; nearly all actives have a fitted effect of over 55% in size
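ATXN2-luciferase reporter cells (luciferase flanked by upstream and downstream ATXN2 gene portions) were treated 24 h at 37 °C with compounds at up to 57 uM. SteadyGlo luminescence gave expression; GF-AFC fluorescence gave viability.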
HTT cytoprotect = protects HTT-Q103 PC12 cells, measured by ATP. PC12 HTT-Q103 induced, cytoprotection, ATP luminescence, 40 h. Potency, µM (doses to about 56.4 µM), for the others: cytoprotection (ATP increase), hits mostly activators. AID 1471. 0.14% of 230,000 active; also: % of control where 0% means no effect; nearly all actives have a fitted effect of over 45% in size
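PC12 cells with ecdysone-inducible HTT exon 1 Q103-GFP, induced with 100 nM tebufenozide and co-treated with library compounds in a dose series (1536-well, 1500 cells/well). Cytoprotection read as ATP content by ATPlite luminescence.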
HttQ103 aggreg = inhibitors of mutant huntingtin aggregate formation in PC12 cells | AID 1688 | Potency, µM (highest dose often 46.1 µM), without a hit: top-dose activity change, negative = inhibition, most hits filed as inhibitors | 1.1% of 220,000 active | PC12 HttQ103-GFP aggregates, Acumen cytometry, 40 h; also: % is scaled to controls: 0 for no effect and ±100 for the full control effect; nearly all actives have a fitted effect of over 60% in size
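Quantitative HTS on tebufenozide-induced (100 nM) PC12 cells stably expressing polyQ103 Huntingtin exon 1–GFP. Reduction of bright GFP aggregates, detected by laser scanning cytometry after lysis, identified actives across the titration.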
ATXN viability = reduces viability in counter-screen for ATXN expression inhibitors; S2 cells (HEK-293 line with an ATXN2-luciferase reporter) viability, CellTiter-Fluor protease fluorescence, 24 h; Potency, µM (doses to about 56.7 µM), actives largely listed as cytotoxic; 0.49% of 400,000 active; AID 651635; also: nearly all actives have a fitted effect of over 40% in size
Numbers without * were called inactive; ! = not confirmed by another sample; [ ] = remark or other dose. Calls follow the shape of the dose curve; as a rule, active = well fitted curve in the direction sought with a large enough effect; inconclusive = small, poorly fitted or top-dose-only effect, or another doubt; inactive = no such curve, though single readings can be large; an effect the other way counts as inactive or inconclusive. Potency is read from the fitted curve at half-maximal effect.

How did CC(C)CO/N=C1/C[C@@H](O)[C@@H](O)[C@@H]2[C@@H]3C(=O)N(C(C)(C)C)C(=O)[C@H]3CC[C@H]12 do in these assays?
HTT cytoprotect: -0.5%[10 µM]

What do the screens show for `Cc1cc(C(=O)Nc2ccccc2-c2nc(CNC(=O)c3sc(C)nc3C)c(C)o2)c(C)o1`?
ATXN viability: inactive

How did O=C(NCCc1ccccc1)C1CCN(S(=O)(=O)c2ccc(-n3cnnn3)cc2)CC1 do in these assays?
HepG2 tox: 20.5%; TGFb SMAD3 inh: 31.8%; ATXN2 expr inh: 16.0%; HTT cytoprotect: -2.4%; HttQ103 aggreg: 2.82µM*; ATXN viability: inactive

Results for CN(c1ccc(F)cc1)S(=O)(=O)N1CCCC(C(=O)NCc2cccc(Br)c2)C1 (stereo not drawn) ?
HepG2 tox: -54.2%; TGFb SMAD3 inh: 8.91µM*

How did COC(=O)N1C(=O)[C@](CC(C)C)(c2ccccc2)N1C(=O)OC do in these assays?
HepG2 tox: -61.2%; TGFb SMAD3 inh: 8.91µM*; ATXN2 expr inh: 1.5%; ATXN viability: inconclusive

What do the screens show for `C/C(=N/O)c1ccc2cc(Br)c3ccccc3c2c1`?
HTT cytoprotect: -4.4%[10 µM]

How did COc1ccc(Nc2ccnc3ccccc23)cc1 do in these assays?
HepG2 tox: -16.2%; TGFb SMAD3 inh: -0.5%; ATXN2 expr inh: 18.7%; HTT cytoprotect: 1.7%; HttQ103 aggreg: inconclusive; ATXN viability: inactive

What do the screens show for `COc1ccc2[nH]cc(CCO)c2c1`?
HTT cytoprotect: -10.4%

Results for CC1CCN(CCCNC(=O)c2cc3c(s2)-c2ccccc2OC3)CC1 ?
HepG2 tox: -64.9%; TGFb SMAD3 inh: inconclusive; ATXN2 expr inh: inconclusive; ATXN viability: inactive

How did Oc1[nH]c2ccc(Br)cc2c1N=NC(=S)N1CCOCC1 do in these assays?
HepG2 tox: -30.3%; TGFb SMAD3 inh: inconclusive; ATXN2 expr inh: 0.708µM*; HTT cytoprotect: -16.6%[10 µM]; HttQ103 aggreg: inconclusive; ATXN viability: inconclusive

What do the screens show for `COc1cc2c(cc1OC)C(c1ccc(-c3ccc(Cl)cc3Cl)o1)=NCC2`?
HepG2 tox: -64.5%; TGFb SMAD3 inh: 14.1µM*; ATXN2 expr inh: inconclusive; HTT cytoprotect: -103.5%; HttQ103 aggreg: 14.1µM*; ATXN viability: inconclusive

Results for COc1cccc(NC(=S)NC(C)c2ccc(OC)c(OC)c2)c1 (stereo not drawn) ?
HepG2 tox: 17.8%; TGFb SMAD3 inh: -2.1%; ATXN2 expr inh: -17.3%; HTT cytoprotect: -22.0%; HttQ103 aggreg: -14.4%; ATXN viability: inactive

Results for CC(C)N1CCc2c(sc(NC(=O)c3nc4ccccc4s3)c2C(N)=O)C1 ?
HepG2 tox: -30.7%; TGFb SMAD3 inh: 1.5%; ATXN2 expr inh: -8.0%; HttQ103 aggreg: -9.2%; ATXN viability: inactive

What do the screens show for `CCOC(=O)c1sc(NC(=O)CSc2n[nH]c(-c3ccncc3)n2)c(C#N)c1C`?
HepG2 tox: -41.3%; TGFb SMAD3 inh: inconclusive; ATXN2 expr inh: -10.4%; HTT cytoprotect: -90.8%[10 µM]; HttQ103 aggreg: 7.08µM*; ATXN viability: inactive

How did Cc1oc(-c2ccc3c(c2)OCCO3)cc1C(=O)O do in these assays?
HepG2 tox: -56.9%; TGFb SMAD3 inh: 4.5%; ATXN2 expr inh: 7.08µM*; HTT cytoprotect: -80.0%; HttQ103 aggreg: -17.9%; ATXN viability: inconclusive

Results for C=C1C(=O)[C@]23C[C@H]1CC[C@H]2[C@]1(C)[C@@H](OC(C)=O)CC[C@@](C)(C(=O)O)[C@H]1C[C@@H]3OC(C)=O ?
HepG2 tox: -85.5%; TGFb SMAD3 inh: 10µM*; ATXN2 expr inh: 17.8µM*; ATXN viability: inconclusive

How did CN(C)C(=O)CNC(=O)Cc1ccccc1 do in these assays?
ATXN2 expr inh: 2.8%; ATXN viability: inactive

What do the screens show for `Cc1cc(N2CCN(c3ccc(C(F)(F)F)cc3[N+](=O)[O-])CC2)c2ccccc2n1`?
HepG2 tox: -60.7%; TGFb SMAD3 inh: 10µM*

Results for CC1CCCN(CCCNC(=O)c2cc3c(s2)-c2ccccc2OC3)C1 (stereo not drawn) ?
HepG2 tox: -57.9%; TGFb SMAD3 inh: inconclusive; ATXN2 expr inh: -21.8%; ATXN viability: inconclusive

What do the screens show for `COc1ccc2[nH]c(S(=O)Cc3ncc(C)c(OC)c3C)nc2n1` (stereo not drawn)?
ATXN2 expr inh: 12.4%; HTT cytoprotect: inconclusive; HttQ103 aggreg: 4.2%; ATXN viability: inactive

Results for CCOc1ccc(C(=O)/C=C/Nc2ccc(S(=O)(=O)N=C(N)N)cc2)cc1 ?
HepG2 tox: -4.7%; TGFb SMAD3 inh: 20µM*; ATXN2 expr inh: -17.2%; HTT cytoprotect: -6.7%[10 µM]; HttQ103 aggreg: 9.3%; ATXN viability: inconclusive

Results for CCC(Oc1ccccc1)C(=O)N(CC)CC(=O)NCc1ccc(F)cc1 (stereo not drawn) ?
HepG2 tox: -5.1%; TGFb SMAD3 inh: -14.6%; ATXN2 expr inh: 5.8%; ATXN viability: inactive

What do the screens show for `Cc1ccc2nc(SCC3CCCCO3)[nH]c2c1` (stereo not drawn)?
HepG2 tox: 24.6%; TGFb SMAD3 inh: -3.1%; ATXN2 expr inh: 11.2µM*; HTT cytoprotect: -25.3%[10 µM]; HttQ103 aggreg: 7.5%[9.22 µM]; ATXN viability: inactive

How did O=[N+]([O-])c1ccc2c(c1)C=C/C2=C/c1ccccc1 do in these assays?
HepG2 tox: -35.8%; TGFb SMAD3 inh: inconclusive

Results for COC(=O)c1c[nH]n2c(=O)c(Cl)c(C)nc12 ?
HepG2 tox: 17.8%; TGFb SMAD3 inh: 12.8%; ATXN2 expr inh: 21.8%; HttQ103 aggreg: -1.6%; ATXN viability: inconclusive

Results for Cc1cc(C(=O)NCC2CCC3(CCN(Cc4ccc(-c5ccccc5)cc4)CC3)O2)n(C)n1 (stereo not drawn) ?
ATXN viability: inactive

What do the screens show for `CCN1C[C@@H]2[C@@H]3C(=O)N(Cc4ccccc4)C(=O)[C@@H]3[C@](Cc3ccccc3)(C1=O)N2C(=O)c1ccc(C(C)(C)C)cc1`?
HepG2 tox: 0.9%; TGFb SMAD3 inh: 1.3%; ATXN2 expr inh: inconclusive; ATXN viability: 31.6µM*

What do the screens show for `Oc1ccc(N=Nc2c(O)ccc3ccccc23)cc1`?
HepG2 tox: 14.1µM*; TGFb SMAD3 inh: inconclusive; ATXN2 expr inh: -14.5%; HTT cytoprotect: 19.8%[10 µM]; HttQ103 aggreg: -17.3%; ATXN viability: inconclusive

Results for C=CCSc1nc2ccccc2n1C(=O)/C=C/c1ccc(OC)c(OC)c1 ?
HepG2 tox: -9.2%; TGFb SMAD3 inh: -6.3%; ATXN2 expr inh: 14.1µM*; HTT cytoprotect: inconclusive; HttQ103 aggreg: inconclusive; ATXN viability: 10µM*

What do the screens show for `O=C(NCc1ccco1)c1ccccc1NS(=O)(=O)c1ccc(Cl)s1`?
HepG2 tox: -48.6%; TGFb SMAD3 inh: -26.0%; ATXN2 expr inh: -12.5%; HTT cytoprotect: -18.4%; HttQ103 aggreg: 17.8µM*; ATXN viability: inactive
